Screen size: about 5,500 compounds; about 2,000 (36%) were called active. Another 18% or so got no clear call; they are omitted. Cut-off read from the data, not from the text of the source: active = normalized growth mostly below about 0.91 (no sharp cut-off); inconclusive = no clear call, values can overlap the other calls; inactive = mostly above about 0.92. The list shows a part of the results.
Assay: chemical genetic growth profiling, strain panel (AID 1159580);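 note: tested at 20 µM; growth read once vehicle control cultures reached saturation at 30 °C; 1 = growth at the plate median or of vehicle wells; lower values mean less growth of the strain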
Conditions: growth OD

Measured: normalized growth

C[C@]12CCC(=O)C=C1C=CC1C2CC[C@@]2(C)C1CC[C@@]2(O)CCC(=O)O (some centres not stated)
inactive: S. cerevisiae deletion strains, locus YJR075W, strain HOC1, active compounds read low 0.991 | S. cerevisiae deletion strains, locus YKL009W, strain mrt4, active compounds read low 0.962 | S. cerevisiae deletion strains, locus YKL068W, active compounds read low 0.995 | S. cerevisiae deletion strains, locus YKL085W, strain MDH1 (second series), active compounds read low 0.993 | S. cerevisiae deletion strains, locus YKL085W, strain MDH1, active compounds read low 0.993 | S. cerevisiae deletion strains, locus YKL160W, strain elf1, active compounds read low 0.996 | S. cerevisiae deletion strains, locus YKL190W, strain CNB1, active compounds read low 1.01 | S. cerevisiae deletion strains, locus YKR001C, strain vps1, active compounds read low 0.98 | S. cerevisiae deletion strains, locus YKR026C, strain gcn3, active compounds read low 1.03 | S. cerevisiae deletion strains, locus YKR091W, strain srl3, active compounds read low 1.01 | S. cerevisiae deletion strains, locus YLL001W, strain dnm1, active compounds read low 1.01 | S. cerevisiae deletion strains, locus YLL026W, active compounds read low 1 | S. cerevisiae deletion strains, locus YLL041C, strain sdh2, active compounds read low 1.01 | S. cerevisiae deletion strains, locus YLR027C, strain aat2, active compounds read low 1.01 | S. cerevisiae deletion strains, locus YLR039C, strain RIC1, active compounds read low 0.986 | S. cerevisiae deletion strains, locus YLR058C, strain SHM2, active compounds read low 0.994 | S. cerevisiae deletion strains, locus YLR102C, strain apc9, active compounds read low 0.999 | S. cerevisiae deletion strains, locus YLR113W, strain HOG1, active compounds read low 1.06 | S. cerevisiae deletion strains, locus YLR221C, strain rsa3, active compounds read low 1.01 | S. cerevisiae deletion strains, locus YLR258W, strain gsy2, active compounds read low 1.02 | S. cerevisiae deletion strains, locus YLR262C, strain YPT6 (second series), active compounds read low 0.93 | S. cerevisiae deletion strains, locus YLR262C, strain YPT6, active compounds read low 0.983 | S. cerevisiae deletion strains, locus YLR268W, strain sec22, active compounds read low 0.929 | S. cerevisiae deletion strains, locus YLR320W, strain mms22, active compounds read low 1.01 | S. cerevisiae deletion strains, locus YLR330W, strain CHS5, active compounds read low 1.02 | S. cerevisiae deletion strains, locus YLR342W, strain FKS1 (second series), active compounds read low 1.05 | S. cerevisiae deletion strains, locus YLR342W, strain FKS1, active compounds read low 0.995 | S. cerevisiae deletion strains, locus YLR357W, strain rsc2, active compounds read low 1.01 | S. cerevisiae deletion strains, locus YLR370C, strain arc18, active compounds read low 1.02 | S. cerevisiae deletion strains, locus YLR371W, strain rom2, active compounds read low 0.985 | S. cerevisiae deletion strains, locus YLR384C, strain iki3, active compounds read low 1.02 | S. cerevisiae deletion strains, locus YLR418C, strain cdc73, active compounds read low 0.977 | S. cerevisiae deletion strains, locus YML016C, strain PPZ1, active compounds read low 0.99 | S. cerevisiae deletion strains, locus YML032C, strain rad52, active compounds read low 0.978 | S. cerevisiae deletion strains, locus YML120C, strain ndi1, active compounds read low 1.02 | S. cerevisiae deletion strains, locus YML124C, strain tub3, active compounds read low 0.996 | S. cerevisiae deletion strains, locus YMR058W, strain fet3, active compounds read low 1.02 | S. cerevisiae deletion strains, locus YMR078C, strain ctf18, active compounds read low 0.979 | S. cerevisiae deletion strains, locus YMR125W, strain sto1, active compounds read low 1.04 | S. cerevisiae deletion strains, locus YMR129W, active compounds read low 1.03 | S. cerevisiae deletion strains, locus YMR205C, strain PFK2, active compounds read low 1.05 | S. cerevisiae deletion strains, locus YMR223W, strain ubp8, active compounds read low 1.01 | S. cerevisiae deletion strains, locus YMR231W, strain pep5, active compounds read low 1.02 | S. cerevisiae deletion strains, locus YMR263W, strain SAP30, active compounds read low 0.988 | S. cerevisiae deletion strains, locus YMR307W, strain GAS1, active compounds read low 1.01 | S. cerevisiae deletion strains, locus YNL067W, strain RPL9B, active compounds read low 0.969 | S. cerevisiae deletion strains, locus YNL071W, strain lat1, active compounds read low 1.01 | S. cerevisiae deletion strains, locus YNL128W, strain TEP1, active compounds read low 0.995 | S. cerevisiae deletion strains, locus YNL153C, strain GIM3, active compounds read low 0.977 | S. cerevisiae deletion strains, locus YNL183C, strain NPR1, active compounds read low 0.995 | S. cerevisiae deletion strains, locus YNL209W, strain ssb2, active compounds read low 1.02 | S. cerevisiae deletion strains, locus YNL233W, strain BNI4, active compounds read low 0.99 | S. cerevisiae deletion strains, locus YNL248C, strain rpa49, active compounds read low 1.04 | S. cerevisiae deletion strains, locus YNL250W, strain rad50, active compounds read low 0.993 | S. cerevisiae deletion strains, locus YNL271C, strain bni1, active compounds read low 0.986 | S. cerevisiae deletion strains, locus YNL298W, strain CLA4, active compounds read low 0.984 | S. cerevisiae deletion strains, locus YNL307C, strain MCK1, active compounds read low 0.989 | S. cerevisiae deletion strains, locus YNL322C, strain KRE1 (second series), active compounds read low 1.02 | S. cerevisiae deletion strains, locus YNL322C, strain KRE1, active compounds read low 1 | S. cerevisiae deletion strains, locus YNR049C, strain mso1, active compounds read low 1.02 | S. cerevisiae deletion strains, locus YNR052C, strain pop2, active compounds read low 0.996 | S. cerevisiae deletion strains, locus YOL006C, strain TOP1, active compounds read low 0.951 | S. cerevisiae deletion strains, locus YOL012C, strain htz1 1.54 | S. cerevisiae deletion strains, locus YOL147C, strain pex11, active compounds read low 0.989 | S. cerevisiae deletion strains, locus YOR001W, strain rrp6, active compounds read low 1 | S. cerevisiae deletion strains, locus YOR061W, strain CKA2, active compounds read low 0.995 | S. cerevisiae deletion strains, locus YOR069W, strain VPS5, active compounds read low 0.985 | S. cerevisiae deletion strains, locus YOR070C, strain gyp1, active compounds read low 1.03 | S. cerevisiae deletion strains, locus YOR080W, strain dia2, active compounds read low 1.02 | S. cerevisiae deletion strains, locus YOR083W, strain WHI5, active compounds read low 0.965 | S. cerevisiae deletion strains, locus YOR106W, strain vam3, active compounds read low 1.01 | S. cerevisiae deletion strains, locus YOR136W, strain idh2, active compounds read low 0.987 | S. cerevisiae deletion strains, locus YOR144C, strain elg1, active compounds read low 0.994 | S. cerevisiae deletion strains, locus YOR184W, strain ser1, active compounds read low 0.977 | S. cerevisiae deletion strains, locus YOR231W, strain MKK1, active compounds read low 1.05 | S. cerevisiae deletion strains, locus YOR265W, strain rbl2, active compounds read low 1.02 | S. cerevisiae deletion strains, locus YOR270C, strain vph1, active compounds read low 1.05 | S. cerevisiae deletion strains, locus YOR290C, strain snf2, active compounds read low 1.02 | S. cerevisiae deletion strains, locus YOR316C, strain cot1, active compounds read low 0.995 | S. cerevisiae deletion strains, locus YPL051W, strain arl3, active compounds read low 1 | S. cerevisiae deletion strains, locus YPL055C, strain LGE1, active compounds read low 1.02 | S. cerevisiae deletion strains, locus YPL078C, strain atp4, active compounds read low 1.01 | S. cerevisiae deletion strains, locus YPL106C, strain sse1, active compounds read low 1.01 | S. cerevisiae deletion strains, locus YPL240C, strain hsp82, active compounds read low 1.02 | S. cerevisiae deletion strains, locus YPL241C, strain CIN2, active compounds read low 1 | S. cerevisiae deletion strains, locus YPL256C, strain CLN2, active compounds read low 1.1 | S. cerevisiae deletion strains, locus YPR119W, strain clb2, active compounds read low 0.994 | S. cerevisiae deletion strains, locus YPR141C, strain kar3, active compounds read low 0.982 | S. cerevisiae deletion strains, locus YPR163C, strain tif3, active compounds read low 0.991 | S. cerevisiae deletion strains, locus YPR167C, strain met16, active compounds read low 0.995 | S. cerevisiae deletion strains, strain wtn01, active compounds read low 0.953 | S. cerevisiae strains, strain wild type, active compounds read low 1

From PubChem BioAssay AID1159580 (chemical genetic matrix, 2015)
